Results on 27 compounds are retold here after PubChem BioAssay (NCI).

Each structure is given as a SMILES string. The panel holds about 83,000 compounds, 20% with a hit somewhere; the sample as a whole holds those more often.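 Method: cells in 96-well plates; compound added at one concentration; 48 h incubation; percent growth measured; values under 10 scored active.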 A number with no mark means an inactive call. The source made the active and inactive calls.

Common to all, as to assay: NCI-60 one-dose screen, 48 h (100 = growth as untreated, 0 = no growth, -100 = all killed)
Experiment [1] relates to NCI-H23 lung. As to conditions: 10 µM unless noted.
The test system of experiment [2] is NCI-H226 lung. As to conditions: 10 µM unless noted.
In experiment [3] the test system is NCI-H322M lung. As to conditions: 10 µM unless noted.
Experiment [4] concerns NCI-H460 lung. As to conditions: 10 µM unless noted.
Experiment [5] has as its system HOP-92 NSCLC. As to conditions: 10 µM.
The subject of experiment [6] is NCI-H522 lung. As to conditions: 10 µM.
Experiment [7] deals with A549/ATCC NSCLC. As to conditions: 10 µM unless noted.
Experiment [8] deals with 786-0 renal. As to conditions: 10 µM unless noted.
Experiment [9] has as its system COLO 205 colon. As to conditions: 10 µM unless noted.

For `CC(=O)OCC1O[C@@H](OC(C)=O)[C@@H](NC(=O)NS(=O)(=O)c2ccccc2)C(OC(C)=O)[C@@H]1OC(C)=O` (stereo partly drawn), the growth in experiment [1] was 113%; in [2], 99.7%; in experiment [3], 98.7%; in [4], 117%; in experiment [5], 97.9%; in [6], 96%. Also, the growth is 106% in experiment [7], 98.3% in experiment [8] and 120% in experiment [9].
As to `COc1ccc(OC)c(Cn2cc3c(c2-c2ccccc2)CCc2cnoc2-3)c1`, the growth in experiment [1] is 60.8%; in experiment [2], 78.8%; in experiment [3], 57.5%; in [4] it was 22.7%; in [5], 59.8%; in experiment [6], 56.4%. In addition, the growth was 50.8% in experiment [7], 66.6% in experiment [8] and 35.9% in [9].
On to `O=Nc1c(-c2c(O)[nH]c3cc(Br)ccc23)[nH]c2ccccc12`, for which the growth in experiment [1] was -80.8% (active); in [2], -39.4% (active); in experiment [3] it was 16.6%; in [4], -72.8% (active); in experiment [5], 14.4%; in experiment [6], -29% (active). In addition, the figures for the growth in experiment [7], in experiment [8] and in experiment [9] were -61.9% (active), 6.13% (active) and -100% (active), respectively.
Turning to `Cc1ccc(S(=O)(=O)N/N=C2\CC3CCC2C3)cc1` (stereo not drawn), the growth in experiment [1] was 117%; in experiment [2], 96.8%; in experiment [3], 99.3%; in experiment [4], 107%; in experiment [5] it was 87.2%; in [6], 96.7%. Besides, the growth in [7] was 105%; in [8], 100%; in experiment [9], 113%.
As to `CC(=O)Nc1nc(C)c(C(=O)NN)s1`, the growth in [1] is 103%; in [2] it was 92.1%; in [3], 96%; in [4] it was 115%; in [5], 3.84% (active); in experiment [6], 97.5%. The growth in experiment [7] is 101%; in experiment [8], 93%; in experiment [9], 108%.
Regarding `COc1cc(CCNc2cnc3cc(N)cc(N)c3n2)cc(OC)c1`, the growth in [1] was 107%; in experiment [2], 99.4%; in [3] it was 102%; in [4] it was 120%; in [5] it was 154%; in [6], 98.2%. In addition, the growth in [7] was 112%; in experiment [8], 101%; in experiment [9], 136%.
With `CCC1(CC)C(OC)NC(Br)=C(C#N)C1(C#N)C(N)=O` (stereo not drawn), the growth in [1] was 99.1%; in [2], 114%; in experiment [3], 118%; in experiment [4] it was 115%; in experiment [5] it was 77.3%; in [6] it was 98%. The growth in [7] was 114%; in experiment [8], 94.3%; in experiment [9] it was 126%.
With `CCOC(=O)CSSCC(=O)OCC`, the growth in experiment [1] is 112%; in experiment [2], 123%; in experiment [3] it was 106%; in [4], 108%; in [5], 103%; in [6], 99.7%. In addition, the growth in [7] was 98.7%; in experiment [8] it was 106%; in experiment [9], 113%.
As to `O=C(Nn1cnc2ccccc21)N1CCCC1`, the growth in [1] is 111%; in [2] it was 105%; in experiment [3], 86.7%; in [4] it was 117%; in experiment [5] it was 74.1%; in experiment [6] it was 104%. Further, the growth in [7] is 109%; in experiment [8], 80.3%; in [9] it was 117%.
As to `c1ccc2[nH]c(-c3ccc(OCCCCCOc4ccc(-c5nc6ccccc6[nH]5)cc4)cc3)nc2c1`, the growth in experiment [1] is 40.9%; in experiment [2] it was 103%; in experiment [3], 72.7%; in [4], -19.8% (active); in experiment [5], -75% (active); in experiment [6], 30.9%. Also, the growth in experiment [7] was 12.7%; in experiment [8], 14.7%; in experiment [9], 121%.
Take `CC1(c2ccc(Br)cc2)NC(=O)NC1=O` (stereo not drawn): the growth in [1] is 105%; in experiment [2] it was 110%; in [3], 103%; in [4], 104%; in experiment [5] it was 89.6%; in experiment [6], 102%. Also, the growth in experiment [7] was 93.3%; in experiment [8] it was 96%; in [9], 113%.
With `CCCCN(CCCC)CC(O)CN(CC)CC` (stereo not drawn), the growth is 99.6% in experiment [1]; 96.3% in experiment [2]; 97.6% in experiment [3]; 114% in experiment [4]; 93.4% in experiment [5]; 95.3% in experiment [6]. In addition, the growth in experiment [7] is 99%; in [8], 104%; in [9], 99.3%.
As for `CC1Cc2cc(F)ccc2-n2cccc21` (stereo not drawn), the growth in experiment [1] is 98.5%; in experiment [2] it was 154%; in experiment [3], 100%; in experiment [4] it was 98.7%; in [5] it was 73.8%; in experiment [6] it was 101%. Besides, the growth was 104% in experiment [7], 111% in [8] and 94.6% in experiment [9].
With `COc1cc(N)c2nccc(C)c2c1OC`, the growth in [1] is 115%; in experiment [2], 101%; in experiment [3], 106%; in experiment [4], 112%; in experiment [5], 81.7%; in [6], 133%. In addition, the growth in experiment [7] was 117%; in experiment [8], 103%; in experiment [9], 116%.
In the case of `CC(=O)N1N=C(c2ccc(Cl)cc2)CC1c1cn(-c2ccccc2)nc1-c1ccc([N+](=O)[O-])cc1` (stereo not drawn), the growth is 101% in experiment [1]; 93.6% in experiment [2]; 83.1% in experiment [3]; 101% in experiment [4]; 117% in experiment [5]; 103% in experiment [6]. The values for the growth in experiment [7], in experiment [8] and in [9] were 108%, 104% and 93.9%, respectively.
As for `CC(=O)OC1/C=C\CC/C=C\C1` (stereo not drawn), the growth was 121% in [1]; 102% in experiment [2]; 102% in experiment [3]; 102% in experiment [4]; 92.8% in experiment [5]; 102% in experiment [6]. In addition, the growth in experiment [7] is 100%; in [8], 102%; in experiment [9], 121%.
On to `O=C(/C=C/c1cccc(O)c1)c1cccc(-n2cc(-c3ccc(Cl)cc3)[nH]c2=O)c1`, for which the growth was -19.5% (active) in experiment [1]; -48.7% (active) in experiment [2]; -0.035% (active) in experiment [3]; -4.62% (active) in experiment [4]; -35.6% (active) in experiment [5]; -48.6% (active) in [6]. The growth was 28.3% in experiment [7], -74.7% (active) in [8] and 42.1% in experiment [9].
For the compound `CCNc1nnc(COc2ccc(CNC(=O)CCCC/C=C/C(C)C)cc2OC)o1`, the growth in experiment [1] is 93.7%; in experiment [2] it was 101%; in experiment [3] it was 107%; in [4], 103%; in [5], 98.3%; in experiment [6] it was 83.7%. In addition, the growth in experiment [7] was 97%; in experiment [8] it was 95.5%; in experiment [9], 110%.
Take `CC(=O)/C(=C/c1ccc(-c2ccccc2)cc1)C(=O)c1ccccc1`: the growth was 91.6% in experiment [1]; 83.1% in experiment [2]; 100% in experiment [3]; 99.8% in experiment [4]; 89.9% in experiment [5]; 61.7% in experiment [6]. Also, the growth in experiment [7] is 76.4%; in experiment [8] it was 92%; in experiment [9], 93.6%.
On to `CC1(C)C(O)NC(Cl)=C(C#N)C1(C#N)C#N` (stereo not drawn), for which the growth in [1] was 92.2%; in experiment [2], 135%; in experiment [3], 130%; in experiment [4], 113%; in experiment [5] it was 141%; in experiment [6], 91.5%. Besides, the growth in [7] is 103%; in experiment [8] it was 95.6%; in experiment [9], 118%.
Consider `CC(C)OC(=O)c1ccc2n1CCCc1cnc(Nc3ccccc3)nc1-2`, for which the growth in experiment [1] is 67%; in [2], 84.4%; in [3] it was 116%; in experiment [4] it was 86.6%; in experiment [5], 75.6%; in experiment [6], 63.3%. The growth is 74.4% in [7], 83.3% in [8] and 86% in [9].
As to `Clc1ccc(N/N=C(/c2ccccc2)c2ccccn2)nc1`, the growth is 29.7% in experiment [1]; 27.1% in [2]; 39.8% in [3]; 28.8% in experiment [4]; 51% in [5]; 60.8% in experiment [6]. Besides, the results for the growth in experiment [7], in experiment [8] and in experiment [9] were 32%, 37.6% and 25%, respectively.
As for `NC(N)=N/N=C/c1cccc(Br)c1`, the growth in experiment [1] was 97.6%; in experiment [2], 88.7%; in experiment [3], 91.2%; in experiment [4] it was 104%; in [5], 88.9%; in experiment [6], 100%. Moreover, the figures for the growth in experiment [7], in experiment [8] and in [9] were 98.8%, 94.2% and 90.2%, respectively.
For the compound `Cc1nnc(-c2cc3c(ccc4ccccc43)oc2=O)c2cn(-c3ccc(Cl)cc3)nc12`, the growth is 86.9% in experiment [1]; 92% in [2]; 98.8% in [3]; 94.5% in [4]; 85.9% in [5]; 81.2% in experiment [6]. For the same compound, the growth is 95.2% in experiment [7], 97.5% in [8] and 111% in [9].
Take `NNC(=O)CNc1ccc2ccccc2c1`: the growth in experiment [1] is 101%; in [2], 109%; in [3], 115%; in [4], 113%; in experiment [5] it was 70.4%; in [6], 98.5%. Besides, the growth in experiment [7] was 115%; in experiment [8], 105%; in [9], 109%.
For the compound `O=C(Nc1ccc(Cl)cn1)C1(c2ccccc2)CCCCC1`, the growth in experiment [1] is 114%; in experiment [2], 103%; in [3] it was 119%; in [4], 102%; in experiment [5] it was 60.7%; in experiment [6], 140%. For the same compound, the growth is 110% in experiment [7], 97.5% in [8] and 103% in experiment [9].
With `CC(=O)Nc1ccc(CC#N)cc1Br`, the growth was 110% in experiment [1]; 96.4% in experiment [2]; 105% in experiment [3]; 101% in experiment [4]; 94% in [5]; 92.9% in experiment [6]. Also, the growth in [7] is 103%; in [8] it was 101%; in experiment [9], 109%.
